Tau fibril ThT – qHTS for Inhibitors of Tau Fibril Formation, Thioflavin T Binding. Microtubule-associated protein tau (Homo sapiens), P10636. recombinant tau K18 P301L, heparin-induced fibrillization, ThT fluorescence. Potency, µM (top dose mostly 57.4 µM), actives largely listed as inhibitors. hit rate 2.1% among 270,000. AID 1460, 2008; note: nearly all actives have a fitted effect of over 55% in size
Target sequence (P10636 561-689 P618L limits assumed): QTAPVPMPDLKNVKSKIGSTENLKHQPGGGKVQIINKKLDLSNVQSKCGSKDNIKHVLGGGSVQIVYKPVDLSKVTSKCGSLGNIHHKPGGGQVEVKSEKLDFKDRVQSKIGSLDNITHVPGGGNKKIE
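Recombinant human tau K18 fragment […] carrying P301L, 15 uM unlabeled plus 0.24 uM Alexa 594-labeled, was fibrillized with 20 uM heparin in 100 mM sodium acetate pH 7 for 6 hr at 37 C; 30 uM ThT fluorescence read after 1 hr.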
Tau fibril FP – qHTS for Inhibitors of Tau Fibril Formation, Fluorescence Polarization. Microtubule-associated protein tau (Homo sapiens), P10636. K18 P301L tau heparin fibrillization, Alexa594 FP, 6 h. Potency, µM (series often up to 57.7 µM), usual class: inhibitors. hit rate 0.39% among 280,000. AID 1468, 2008; note: nearly all actives have a fitted effect of over 55% in size
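FP of Alexa 594-tau after heparin (20 uM) induction. Substrate: human K18 P301L, 15 uM unlabeled, 0.24 uM labeled. Buffer 100 mM sodium acetate pH 7. 6 hr, 37 C.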
Luc counter – Counterscreen for Luciferase (Kinase-Glo TM) Inhibition. Luciferin 4-monooxygenase (Photuris pensylvanica), Q27757. Kinase-Glo luciferase, ATP luminescence, 8 min. Potency, µM (top dose mostly 38.3 µM), hits mostly inhibitors. hit rate 0.28% among 200,000; note: nearly all actives have a fitted effect of over 60% in size
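Luminescence was the read-out, taken after 8-minute incubation at ambient temperature. Luciferase turned over luciferin with 10 uM ATP in imidazole pH 7.2 buffer containing KCl, MgCl2, Tween 20 and BSA.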
Tau fluor counter – Counterscreen qHTS for Inhibitors of Tau Fibril Formation, Fluorescence Polarization. tau K18 P301L Alexa594 fluorescence, heparin fibrillization. Potency, µM (highest dose often 57.7 µM). hit rate 0.93% among 280,000. AID 1463, 2008; note: nearly all actives have a fitted effect of over 55% in size
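Human K18 P301L tau (15 uM unlabeled plus 0.24 uM Alexa 594-labeled, final) in 100 mM sodium acetate pH 7 was mixed with compound and 20 uM heparin and incubated 6 hr at 37 C.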
NPSR antag – qHTS Assay for Antagonists of the Neuropeptide S Receptor: cAMP Signal Transduction; CHO-NPSR cells, cAMP TR-FRET, antagonist mode; Potency, µM (highest dose often 38.3 µM), most hits filed as inhibitors; hit rate 1% among 220,000; note: nearly all actives have a fitted effect of over 50% in size
Tau fibril TEM – Transmission Electron Microscopy Assay for Inhibitors of Tau Fibrillization | fibril grade (0 = clumped fibrils, 4 = only tiny pieces) (concentration not given with the values) | hit rate 70% among 45 | recombinant tau K18 P301L fibrillization, TEM grading; active compounds read high | shares compounds with Tau fibril ThT;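 active = compounds whose electron micrographs showed tau fibrils broken into shorter filaments or fragments, graded high on fibril breakup; inconclusive = micrographs gave an unclear fibril picture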
tau fibril sed – Sedimentation Assay for Inhibitors of Tau Fibrillization; AID 1720, 2009; shares compounds with Tau fibril ThT; hit rate 50% among 110; recombinant tau K18 P301L (four-repeat tau fragment), sedimentation SDS-PAGE densitometry; inhibition, % at 100 µM; in the data active = inhibition above about 40%; inconclusive = no clear call, values can overlap the other calls; inactive = below about 18%
Large screens that a line does not name were inactive (follow-up assays come after a bar, where shown). Shown are actives, neighbours in structure and some others; about 3.3% of the full set was active somewhere. Unless noted, calls come from the whole dose curve; as a rule, active = well fitted curve in the direction sought with a large enough effect; inconclusive = small, poorly fitted or top-dose-only effect, or another doubt; inactive = no such curve, though single readings can be large; an effect the other way counts as inactive or inconclusive.

C=C(C(=O)c1ccccc1)C(c1ccccc1)C(C)C(=O)c1ccccc1 (stereo unspecified)	NPSR antag inconclusive
CCOC(=O)Cn1c(=O)n(CC2CCCO2)c2nc(-c3ccccc3)nc(C(N)=O)c21 (stereo unspecified)	none (no result: Luc counter, NPSR antag)
Nc1cc(-c2ccccc2)c[nH]c1=O	none (no result: Tau fibril ThT, Tau fibril FP, Luc counter, Tau fluor counter, NPSR antag) | Tau fibril TEM inconclusive | tau fibril sed 65
COC(=O)c1c(NC(=O)CCCOc2ccc(C)cc2)sc2c1C(C(=O)OC)CC2 (stereo unspecified)	Tau fibril ThT 7.9µM, Tau fibril FP inconclusive, Tau fluor counter inconclusive (no result: Luc counter, NPSR antag) | Tau fibril TEM 2 | tau fibril sed 56
COc1cc(CN2CCN(S(=O)(=O)c3ccc(NC(C)=O)cc3)CC2)cc(OC)c1OC	none (no result: Luc counter, NPSR antag)
COc1ccccc1CN1C(=O)C(=O)c2cccc(C)c21	none (no result: Luc counter, NPSR antag)
COC(=O)c1c(NC(=O)CCCOc2cccc(C)c2)sc2c1C(C(=O)OC)CC2 (stereo unspecified)	Tau fibril ThT 3.2µM, Tau fibril FP inconclusive (no result: Luc counter, NPSR antag) | Tau fibril TEM 2 | tau fibril sed 56
Cc1[nH][nH]c(=O)c1C(c1ccc(N(C)C)c(Br)c1)c1c(C)[nH][nH]c1=O	Tau fibril ThT inconclusive (no result: Luc counter)
CN(c1ccccc1)S(=O)(=O)c1nnc(NC(=O)COc2ccccc2)s1	Tau fibril ThT inconclusive, Tau fibril FP inconclusive, Tau fluor counter inconclusive (no result: Luc counter, NPSR antag) | tau fibril sed inconclusive
COc1ccc(OCC(=O)Nc2cc(-c3ccccc3F)nn2-c2ccccc2)cc1	none (no result: Luc counter, NPSR antag)
COc1cc(/C=N/Nc2ccccc2C(F)(F)F)ccc1O	Tau fibril ThT inconclusive, Tau fluor counter inconclusive
Nc1cc(-c2ccncc2)c[nH]c1=O	Tau fibril ThT 1.4µM, Tau fibril FP 2µM, Tau fluor counter inconclusive | Tau fibril TEM 3 | tau fibril sed 61
NCC(c1ccccc1)c1c[nH]c2ccccc12 (stereo unspecified)	none
CCOC(=O)c1c(C=O)c(C)n(Cc2ccc(Cl)cc2)c1C	Tau fibril ThT inconclusive, NPSR antag inconclusive
CC(=O)Nc1ccccc1-c1nc2ccccc2n(C(C)C(=O)Nc2cccc(C)c2C)c1=O (stereo unspecified)	none (no result: Luc counter, NPSR antag)
CN(C)S(=O)(=O)c1cccc(N=C2NN=C(c3ccccc3)CS2)c1	Tau fibril ThT 8.9µM, Tau fibril FP inconclusive, Tau fluor counter inconclusive | Tau fibril TEM 3 | tau fibril sed inconclusive
COC(=O)c1c(NC(=O)C(C)(C)C)sc2c1C(C(=O)OC)CC2 (stereo unspecified)	none | tau fibril sed inactive

Screening results from PubChem BioAssay.
